HCMV inh = qHTS Assay for inhibitors of the human cytomegalovirus (HCMV); activity change, negative = inhibition, % at 57.5 µM; AID 1259415, 2018; hit rate 4.5% among 410,000; HFF cells, HCMV-luciferase reporter, 72 h; active compounds read low; in the data active means activity change below about -60%; inconclusive means no clear call, values can overlap the other calls; inactive means above about -39%
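Human foreskin fibroblasts infected with luciferase-reporter HCMV at MOI 1 PFU/cell, compounds at two doses. Luciferase measured 72 h post infection; normalized to buffer-only basal and Salinomycin (10uM) controls.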
FMDV antiviral = High Throughput Screening for Foot and Mouth Disease Virus Antivirals | FMDV antiviral cell-based qHTS | hit rate 1.2% among 410,000 | AID 1159524, 2015 | Potency, µM (doses to about 57.9 µM), for inactives: at the highest dose activity change, negative = inhibition, hits mostly inhibitors; calls by dose curve; tested in HEK293T cells; further: read-out not given here; potency means the concentration at half of the fitted maximal effect; nearly all actives have a fitted effect of over 45% in size
Vaccinia mCherry = qHTS for Stage-Specific Inhibitors of Vaccinia Orthopoxvirus: mCherry Reporter Primary qHTS; hit rate 0.63% among 310,000; Potency, µM (highest dose often 36.5 µM), inactives show top-dose activity change, negative = inhibition, usual class: inhibitors; Vaccinia virus mCherry reporter infection, fluorescence; calls by dose curve; tested in A549 cells; further: potency means the concentration at half of the fitted maximal effect; nearly all actives have a fitted effect of over 35% in size
HCV inh = qHTS Assay for Inhibitors of Hepatitis C Virus (HCV). Potency, µM (titrated, usually from 41.8 µM), for inactives: top-dose activity change, negative = inhibition, hits mostly inhibitors. AID 651820, 2012. hit rate 3.4% among 340,000. Huh7.5.1 HCVcc-Cre infection, luciferase reporter, 44 h; further: potency means the concentration at half of the fitted maximal effect
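HCVcc-Cre virus at an moi near 0.5 was added right after compound to cells cultured 4 h from seeding (1,000 cells/well). Luciferase activity was determined 44 h later, 15 min after substrate addition at RT.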
Vaccinia Venus = qHTS for Stage-Specific Inhibitors of Vaccinia Orthopoxvirus: Venus Reporter Primary qHTS; Vaccinia virus Venus reporter expression, fluorescence; hit rate 0.46% among 330,000; Potency, µM (top dose mostly 36.5 µM), inactives show at the top dose activity change, negative = inhibition, actives largely listed as inhibitors; calls by dose curve; tested in A549 cells; further: potency means the concentration at half of the fitted maximal effect; nearly all actives have a fitted effect of over 30% in size
FBPA Giardia inh = qHTS Assay for Inhibitors of Fructose-1,6-bisphosphate Aldolase from Giardia Lamblia; hit rate 0.71% among 290,000; Potency, µM (series often up to 59.6 µM), for the others: at the top dose activity, negative = inhibition, most hits filed as inhibitors; purified Giardia FBPA; further: potency means the concentration at half of the fitted maximal effect; nearly all actives have a fitted effect of over 55% in size
Target sequence (A8B2U2 whole entry, looked up): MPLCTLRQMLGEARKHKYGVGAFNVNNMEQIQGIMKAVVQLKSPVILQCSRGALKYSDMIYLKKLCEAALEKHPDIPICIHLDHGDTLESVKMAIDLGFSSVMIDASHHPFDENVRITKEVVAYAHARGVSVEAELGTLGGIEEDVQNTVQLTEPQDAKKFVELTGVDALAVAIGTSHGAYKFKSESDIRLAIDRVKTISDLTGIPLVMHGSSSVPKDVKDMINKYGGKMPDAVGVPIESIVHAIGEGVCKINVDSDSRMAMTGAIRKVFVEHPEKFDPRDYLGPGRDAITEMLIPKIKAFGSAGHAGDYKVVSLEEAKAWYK
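Giardia FBPA (40 nM reagent) was preincubated 10 min at RT with compound (up to 57.5 uM final), then substrate plus GAPDH/TPI/NAD/arsenate coupling system with diaphorase/resazurin was added; resorufin fluorescence (525/598 nm) was read after 20 min.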
* marks the source's active call; other numbers are inactive results. An excerpt weighted towards active compounds, which were near 7.5% of everything screened. Unless noted, the call rests on the fitted dose curve; in most records, active means well fitted curve in the direction sought with a large enough effect; inconclusive means small, poorly fitted or top-dose-only effect, or another doubt; inactive means no such curve, though single readings can be large; an effect the other way counts as inactive or inconclusive. On the % scale 0 is the no-effect control and ±100 the full control effect.

How did Cc1cc(C)cc(-n2c(C)cc(C(=O)C(=O)Nc3nnc(C)s3)c2C)c1 do in these assays?
HCMV inh: -17; FMDV antiviral: -12%; Vaccinia mCherry: -4%; Vaccinia Venus: 5%

Results for Nc1ccccc1C#CC(=O)c1ccccc1 ?
HCMV inh: -100*; FMDV antiviral: inconclusive; Vaccinia mCherry: inconclusive; HCV inh: inconclusive; Vaccinia Venus: 22µM*; FBPA Giardia inh: 4%

What do the screens show for `O=C(Nc1cccc(C(F)(F)F)c1)C1CCCN1S(=O)(=O)c1cccc2nsnc12` (stereo not given)?
HCMV inh: -36; FMDV antiviral: inconclusive; Vaccinia mCherry: inconclusive; Vaccinia Venus: -29%

Results for CCc1nnc2c(N3CCN(c4cccc(C)c4)C(C)C3)nc3ccccc3n12 (stereo not given) ?
HCMV inh: inconclusive; FMDV antiviral: -21%; Vaccinia mCherry: -15%; Vaccinia Venus: -3%

How did O=C(Cc1ccc(Cl)cc1)Nc1ccccc1N1CCN(C(=O)c2ccccc2)CC1 do in these assays?
HCMV inh: inconclusive; FMDV antiviral: 35µM*; HCV inh: inconclusive

What do the screens show for `CCc1ccc([C@H]2[C@@H]3C(=O)C[C@@H]4C(=O)N(Cc5ccccc5)C(=O)[C@@H]4[C@@H]3CN2S(=O)(=O)c2ccc(C)cc2)cc1`?
HCMV inh: -18; FMDV antiviral: 0%; Vaccinia mCherry: inactive; Vaccinia Venus: -13%

Results for CC(C)c1ccc(CN2C(=O)C(n3cccc3)c3cccc(F)c32)cc1 (stereo not given) ?
HCMV inh: -31

What do the screens show for `Cc1cc(C)c(S(=O)(=O)Nc2ccccc2C(=O)N2CCOCC2)c(C)c1`?
HCMV inh: -17; FMDV antiviral: -13%; HCV inh: -4%

How did C=CCN=c1scc(-c2ccco2)n1/N=C/c1ccc(O)c(O)c1O do in these assays?
HCMV inh: 15; FMDV antiviral: inconclusive; Vaccinia mCherry: -22%; HCV inh: 20%; Vaccinia Venus: -9%; FBPA Giardia inh: 22µM*

What do the screens show for `Cc1cccc(Cc2c(C)nc3nc(SCc4cccc(F)c4)nn3c2C)c1`?
HCMV inh: 15; FMDV antiviral: -13%; Vaccinia mCherry: -14%; Vaccinia Venus: -10%

How did O/C(=C\c1nc2ccccc2[nH]1)c1cccs1 do in these assays?
HCMV inh: 41; FMDV antiviral: 0%; Vaccinia mCherry: inactive; HCV inh: 9%; Vaccinia Venus: -3%; FBPA Giardia inh: inconclusive

How did Cc1nnc(-c2ccccc2)c(=O)n1/N=C/c1c(O)ccc2ccccc12 do in these assays?
HCMV inh: -99*; FMDV antiviral: -5%; Vaccinia mCherry: 3.2µM*; HCV inh: inconclusive; Vaccinia Venus: inconclusive; FBPA Giardia inh: 6%

What do the screens show for `COc1ccc(-c2sc3ccccc3c2/C=C/c2ccncc2)cc1`?
HCMV inh: 26; FMDV antiviral: -25%; Vaccinia mCherry: -18%; HCV inh: 7.1µM*; Vaccinia Venus: -18%

How did CCOC(=O)c1c(C)oc2nc(C)nc(NCC3CCN(Cc4ccccc4C)CC3)c12 do in these assays?
HCMV inh: -104*; FMDV antiviral: -9%; Vaccinia mCherry: -20%; Vaccinia Venus: -4%

How did CSc1ccc(CCNC(=O)c2ccc(-n3c(C)cc4c3CCCC4)cc2)cc1 do in these assays?
HCMV inh: -98*; FMDV antiviral: -19%; Vaccinia mCherry: inconclusive; Vaccinia Venus: inconclusive

What do the screens show for `O=C(COc1ccc(-n2cnnn2)cc1)Nc1cc(Cl)cc(Cl)c1`?
FMDV antiviral: inconclusive; Vaccinia mCherry: -7%; HCV inh: inconclusive; Vaccinia Venus: -24%

Results for O=C(CN1C(=O)c2cccc3cccc1c23)Nc1ccccc1C(=O)NCc1ccco1 ?
HCMV inh: -61*; FMDV antiviral: -24%; Vaccinia mCherry: inconclusive; HCV inh: -26%; Vaccinia Venus: -26%

How did Cc1ccc(C(=O)SC2=NCCS2)cc1 do in these assays?
HCMV inh: -40; FMDV antiviral: 35µM*; Vaccinia mCherry: -23%; HCV inh: 10%; Vaccinia Venus: -16%; FBPA Giardia inh: -8%

What do the screens show for `CCOC(=O)c1c(NC(=O)c2cccs2)sc(C)c1CC`?
HCMV inh: -38; FMDV antiviral: -24%; Vaccinia mCherry: -7%; HCV inh: 8.9µM*; Vaccinia Venus: -10%; FBPA Giardia inh: -5%

How did CCc1ccc(CNc2ccc(O)cc2)cc1 do in these assays?
FMDV antiviral: -2%; Vaccinia mCherry: -11%; HCV inh: -3%; Vaccinia Venus: 0%; FBPA Giardia inh: 4µM*

How did O=C(Cc1nn[nH]n1)c1ccccc1O do in these assays?
HCMV inh: -10; FMDV antiviral: 1%; Vaccinia mCherry: -8%; HCV inh: 14%; Vaccinia Venus: -3%; FBPA Giardia inh: inconclusive

Results for CCOc1ccccc1CN1CCCC(CNC(=O)Cc2ccc(OC)cc2)C1 (stereo not given) ?
HCMV inh: 32; FMDV antiviral: -21%; HCV inh: -15%; FBPA Giardia inh: -2%

What do the screens show for `COc1cccc(/C=N/NC(=O)c2cc(-c3ccccn3)nc3ccccc23)c1O`?
HCMV inh: -63*; FMDV antiviral: 3%; Vaccinia mCherry: 1µM*; HCV inh: 4µM*; Vaccinia Venus: inconclusive

What do the screens show for `CC(=O)N(O)C/C=C/c1cccc(Oc2ccccc2)c1`?
FBPA Giardia inh: -9%

Results for CCc1ccccc1N(C)C(=O)c1cc2c(Cl)nc3ccc(C)cc3c2s1 ?
HCMV inh: -10; FMDV antiviral: inconclusive; Vaccinia mCherry: -2%; Vaccinia Venus: -7%
